PubChem BioAssay AID720650 (Broad Institute, 2013)
A number with no mark means an inactive call. Active and inactive are the calls of the source. The rule behind the calls is not given here.

Assay: C difficile toxins, biochemical counterscreen, UDPG substrate absence, confirmatory dose response (AID 720650)
Details: series mostly up to 19.5 µM; activity change, negative = inhibition: at the top concentration

| SMILES | activity change, negative = inhibition | AC50 |
| --- | --- | --- |
| COc1cc(/C=C2\SC(=S)N(NC(=O)c3cccc(O)c3)C2=O)ccc1O | -1.71% |  |
| O=C(C[C@H]1C[C@@H]2c3cc(NC(=O)c4ccc5c(c4)OCO5)ccc3O[C@@H]2[C@@H](CO)O1)NCc1cccc(F)c1 | -15.2% |  |
| O=c1[nH][nH]c(=O)c2c1[nH]c(=S)n2Cc1ccccc1 | -10.1% |  |
| ON=C1c2ccccc2-c2ccc(O)cc21 |  | 7.21 µM (active) |
| O=C(COc1ccccc1)Nc1ccc(S(=O)(=O)Nc2ncccn2)cc1 | -3.22% |  |
| CCOc1ccc(/C=N/n2nnnc2N)cc1O | 5.99% |  |
| O=C1Cc2cc(S(=O)(=O)NCc3ccccc3Cl)cc3c2N1CCC3 | 6.63% |  |
| Cc1ccc(NCCN(C)C)c2c(=O)c3cc(O)ccc3sc12 |  | 5.2 µM (active) |
| O=c1oc(-c2ccc(Br)cc2)nc2ccccc12 | -3.69% |  |
| O=C(O)c1ccc2c(c1)N(Cc1cccc(F)c1)C(=O)CS2 | -24.5% |  |
| CO[C@@H]1CN(C)C(=O)c2cc(NC(=O)NC(C)C)ccc2OC[C@@H](C)N(S(C)(=O)=O)C[C@H]1C | 7.43% [at 6.8 µM] |  |
| O=C(NC(=S)Nc1ccc(N2CCOCC2)cc1)c1ccccc1 | -9.02% |  |
| COC(=O)c1ccc(OC(=O)c2ccc(OC)cc2)c(OC)c1 | 5.2% |  |
| Cc1cc(C(=O)N2CCN(Cc3ccccc3)CC2)ccc1[N+](=O)[O-] | 6.71% |  |
| O=c1c2ccccc2nc(/C=C/c2ccc(O)cc2)n1-c1ccccc1O |  | > 39 µM |
| C/C(=N\Nc1cc(N2CCOCC2)ncn1)c1ccc(O)cc1 | -20.3% |  |
| O=C(Nc1ccc(O)cc1)/C(=C\c1ccncc1)NC(=O)c1ccccc1 |  | 11.8 µM (active) |
| Clc1ccc(/C=C/c2ncc[nH]2)c(Cl)c1 | -10.7% |  |
| Cc1ccccc1COc1ccc2oc(C)c(C(=O)O)c2c1 | -13.2% |  |
| COc1ccc(CNC(=O)C2=CC(c3ccc(C)cc3)=NS(=O)(=O)N2C)cc1 | -9.88% |  |

| SMILES | activity change, negative = inhibition | AC50 |
| --- | --- | --- |
| O=C(NCCc1cccc(Cl)c1)c1ccc(Cl)c([N+](=O)[O-])c1 | -6.18% |  |
| COc1ccc(CNC(=O)C2=CC(c3ccc(OC)c(OC)c3)=NS(=O)(=O)N2C)cc1 |  | > 39 µM |
| COc1ccc(NC(=O)c2cc(C)nc3ccccc23)c(OC)c1 | -3.39% |  |
| C=CCc1ccc(O)c(-c2ccc(O)c(CC=C)c2)c1 |  | > 39 µM |
| CC(=O)C[C@H]1c2ccccc2S(=O)(=O)N1C1CCCCC1 | 2.33% |  |
| COc1cccc(C(=O)C2CCCN(Cc3ccc(F)cc3)C2)c1 (centres undefined) | 11.8% |  |
| C[N+]1(CCCCSc2ccc(O)cc2)CCCCC1 |  | > 39 µM |
| O=C(OCn1nnc2ccccc2c1=O)c1cc2ccccc2o1 | -1.31% |  |
| CC(Sc1nc2ccccc2n1C)C(=O)Nc1ccc(N2CCOCC2)cc1 (centres undefined) | -16.8% |  |
| NS(=O)(=O)c1ccc(CCNC(=O)c2ccc(CS(=O)(=O)c3ccc(Br)cc3)o2)cc1 | -7.18% |  |
| CC1CC(=O)N(c2ccc(NCCc3ccc(O)cc3)c([N+](=O)[O-])c2)C1=O (centres undefined) | -3.89% |  |
| COc1ccc(-c2cnc3c(c2)C(=O)N([C@@H](C)CO)C[C@H](C)[C@H](CN(C)C(=O)C2CCCCC2)O3)cc1 | -9.66% |  |
| CNc1nc(C23CC4CC(CC(C4)C2)C3)cs1 | 2.94% |  |
| O=C(COc1ccc2ccc(=O)oc2c1)NCCN1CCOCC1 | -11.5% |  |
| O=C(OCC(=O)N1CCCCC1)c1ccccc1SCC(=O)N1CCCCC1 | -4.44% |  |
| C[C@H]1CN([C@@H](C)CO)S(=O)(=O)c2ccc(-c3ccncc3)cc2O[C@H]1CN(C)Cc1ccc(Oc2ccccc2)cc1 | -6.4% |  |
| Cc1ccc(-n2c(SCC(=O)O)nc3c(sc(=S)n3-c3ccc(C)c(C)c3)c2=O)cc1 |  | 13.7 µM (active) |
| COc1ccc(C2=NS(=O)(=O)N(C)C(C(=O)NCc3ccccc3)=C2)cc1OC | -0.969% |  |
| CCOc1ccc(NC(=O)c2ccc(CC)s2)c([N+](=O)[O-])c1 | -8.67% |  |
